# Data published in PubChem BioAssay (NCI).
# “And” between values parts separate entries of the source, which are not always exact repeats. Identical values can stand only once. This is part of a sample that, as a whole, favours compounds with a hit. Of some 83,000 tested, about 20% had one in any assay.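 Negative percent growth values reflect cell death: -40 means 40% of the cells present at the start died, and -100 means all died.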 The source made the active and inactive calls.
# Test system: NCI-H322M lung
# Assay: NCI-60 one-dose screen, 48 h (100 = growth as untreated, 0 = no growth, -100 = all killed)
# Conditions: 1 µM
# Protocol: Growth inhibition of the NCI-H322M human Non-Small Cell Lung tumor cell line is measured as a screen for anti-cancer activity. Cells are grown in 96 well plates and exposed to the test compound for 48 hours. Compounds are tested at a single concentration, which is 10^-5 M for most compounds. The reported endpoint is percent growth (GI% or GIPRCNT), where numbers from 0 - 100% represent growth inhibition, and numbers from -100% - 0 represent cell death. For example, a value of 40 represents 60% growth inhibition. A value of 0 means no net growth occurred over the course of the experiment. A value of -40 indicates 40% of cells at the beginning of the experiment died by the end of the experiment. A value of -100 means all cells are dead at the end of the experiment.
# NCI-60 Human Tumor Cell Lines Screen was performed using the standard one-dose NCI protocol, which is described in more detail at https://dtp.cancer.gov/discovery_development/nci-60/default.htm.
# Compounds with GIPRCNT values below 10 were considered active. Activity score was based on GIPRCNT using the following formula: […]
# Score is 0 for GIPRCNT values of 100 or above, 50 for GIPRCNT values of 0, and 100 for GIPRCNT values of -100.
row,SMILES,growth
1,CNC(=O)c1cc(Oc2ccc(CC(=O)Nc3cc(C(C)(C)C)nn3C)cc2)ccn1,92.5% (inactive)

# Same assay, conditions: 10 µM
row,SMILES,growth
1,O=C(O)c1sccc1O,87.5% (inactive)
2,CNC(=O)c1cc(Oc2ccc(CC(=O)Nc3cc(C(C)(C)C)nn3C)cc2)ccn1,93.4% (inactive)
3,CCc1ccccc1-n1c(N)c(C#N)c(-c2ccc(OC)c(OC)c2)c(C#N)c1=O,108% (inactive)

# Same assay, conditions: 10 µM unless noted
row,SMILES,growth
1,CC1=C[C@H]2c3c(c(O)c(O)c4oc5cc(O)cc(O)c5c(=O)c34)[C@H](c3cc(O)c(O)c4oc5cc(O)cc(O)c5c(=O)c34)[C@H]2C(C)(C)C1,12.1% (inactive) and -11.1% (active)
2,CCN1CCN(CCNc2nccc(-c3c(-c4cccc(O)c4)nc4sccn34)n2)S1(=O)=O,66% (inactive) and 68.3% (inactive)
3,O=C1C2=C(C(=O)c3ccccc31)C(O)(S(=O)(=O)O)C(O)(S(=O)(=O)O)C1N=CC=CC21 (stereo not given),44.8% (inactive) and 16.8% (inactive)
4,COc1ccc2ccccc2c1/C=N/N1CCCCC1,105% (inactive)
5,CCN(CC)CCOc1ccc(/C=N/Nc2nc3c([nH]2)c(=O)n(C)c(=O)n3C)cc1,109% (inactive) and 94.1% (inactive)
6,CC1CCCC(=O)O1 (stereo not given),106% (inactive)
7,O=C(CCl)c1ccc2c(c1)Nc1ccccc1S2,102% (inactive) and 92.7% (inactive)
8,c1ccc2c(CC3=NCCN3)cccc2c1,98.1% (inactive) and 115% (inactive)
9,CNC(=O)c1cc(Oc2ccc(NC(=O)Nc3ccc(Cl)c(C(F)(F)F)c3)cc2)ccn1,-2.52% (active) and 18.3% (inactive)
10,COC(=O)c1nc(N)nc(C(=O)OC)c1C(=O)c1ccc(OC)cc1,105% (inactive) and 88.1% (inactive)
11,CNC(=O)c1cccnc1,110% (inactive)
12,O=C=NC(c1ccccc1)(c1ccccc1)c1ccccc1,104% (inactive)
13,CC(=O)Nc1cccc2c1CCCC2,113% (inactive) and 98% (inactive)
14,Cc1ccc(S(=O)(=O)Nc2ccc3cc([N+](=O)[O-])ccc3c2[N+](=O)[O-])cc1,93% (inactive) and 93.1% (inactive)
15,c1ccc2cc(C[n+]3ccn(Cc4ccc5ccccc5n4)c3)ccc2c1,34.8% (inactive) and 75% (inactive)
16,Clc1ccc(NC(Nc2ccc(Cl)cc2)C(Cl)(Cl)Cl)cc1,81.4% (inactive) and 104% (inactive)
17,O=C(Cc1cccc2ccccc12)N/N=C/c1ccc2c(c1)CCC2,84.3% (inactive)

row,SMILES,growth
1,NC(=O)c1ccccc1OCC(O)CO (stereo not given),110% (inactive)
2,COc1ccc2c(=O)cc(-c3ccccc3)[nH]c2c1,66.1% (inactive) and 56.9% (inactive)
3,O=C(/C=C/c1ccccn1)c1ccccc1O,100% (inactive) and 113% (inactive)
4,CNc1cc(-c2cccc(OC(F)(F)F)c2)nc2ccc(N3CCCC3)cc12,61.8% (inactive) and -4.66% (active) and 76.6% (inactive)
5,Cc1nnc(NC/C=C/c2ccccc2)s1,88.5% (inactive) and 112% (inactive)
6,CC(=O)Nc1ccc(O)cc1,108% (inactive) and 111% (inactive) and 102% (inactive)
7,CCOC(=O)Nc1ccc2c(c1)/C(=N\NC(N)=S)c1ccccc1-2,83.8% (inactive) and 94.9% (inactive)
8,OC(COc1cccc2ccccc12)CN1CCN(c2ccc(Cl)cc2)CC1 (stereo not given),90% (inactive) and 102% (inactive)
9,O=CC(O)C(O)C(O)CO (stereo not given),101% (inactive) and 96.6% (inactive)
10,CN(Cc1ccccc1)Cc1ccccc1,81.3% (inactive)
11,Cc1cc(=O)[nH]c(O)c1C#N,95.5% (inactive) and 99% (inactive)
12,O=C1OC2(c3ccccc31)c1ccc(O)c(O)c1Oc1c2ccc(O)c1O,109% (inactive) and 130% (inactive)
13,ClC/C=C/CSc1ncnc2nc[nH]c12,110% (inactive)
14,O=C(Nc1ccc(Cl)cc1)c1cc2ccccc2cc1O,17.1% (inactive) and 19.6% (inactive)
15,CC1(C)[C@@H](OC(=O)CCC(=O)O)CC[C@]2(C)[C@H]3C(=O)C=C4[C@@H]5C[C@@](C)(C(=O)O)CC[C@]5(C)CC[C@@]4(C)[C@]3(C)CC[C@@H]12,107% (inactive) and -54.4% (active)
16,CN1CCN(c2ccc3nc(-c4c(N)c5c(F)cccc5[nH]c4=O)[nH]c3c2)CC1,52.4% (inactive) and 61.6% (inactive)

# Same assay, conditions: 30 µM
row,SMILES,growth
1,CNC(=O)c1cc(Oc2ccc(CC(=O)Nc3cc(C(C)(C)C)nn3C)cc2)ccn1,105% (inactive)

# Same assay, conditions: 100 µM
row,SMILES,growth
1,O=C(O)c1sccc1O,50.9% (inactive)
2,CCc1ccccc1-n1c(N)c(C#N)c(-c2ccc(OC)c(OC)c2)c(C#N)c1=O,39.5% (inactive)
